{"source": "the supplement of paper PMC6518042", "data": [{"system": "Pectobacterium parmentieri SCC3193", "test": "DuctApe activity index (growth/respiration on compound as sole nutrient source, blank-subtracted) (activity index (0-3)); higher = stronger utilization of the compound, active = 3 or more", "conditions": "nutrient role (plate category): carbon", "experimental": "(§1)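 Biolog Phenotype Microarray plates PM1, PM2A (carbon), PM3 (nitrogen) and PM4 (phosphorus/sulfur) inoculated with P. parmentieri SCC3193 in M9-C minimal salts medium with Biolog dye A, and read in the OmniLog for 46 h. Each well was tested in triplicate and the experiment was run twice. DuctApe computed a blank-subtracted activity index (AV, 0-3) from the mean curves; growth is positive at AV >= 3 and negative at AV <= 2.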", "values": [{"smiles": "C[C@@H](O)[C@H](N)C(=O)O", "note": "[L-Threonine]", "DuctApe activity index": "0 (inactive)"}, {"smiles": "NC(=O)C[C@H](N)C(=O)O", "note": "[L-Asparagine]", "DuctApe activity index": "3 (active)"}, {"smiles": "NCCC[C@H](N)C(=O)O", "note": "[L-Ornithine]", "DuctApe activity index": "0 (inactive)"}, {"smiles": "OC[C@H]1OC(O)[C@H](O)[C@@H](O)[C@@H]1O", "note": "(stereo partly drawn) [a-D-Glucose]", "DuctApe activity index": "3 (active)"}, {"smiles": "N[C@@H](Cc1ccccc1)C(=O)O", "note": "[L-Phenylalanine]", "DuctApe activity index": "0 (inactive)"}, {"smiles": "CC(=O)N[C@@H](CCC(=O)O)C(=O)O", "note": "[N-Acetyl-L-Glutamic acid]", "DuctApe activity index": "0 (inactive)"}, {"smiles": "OC[C@H]1OC(O[C@H]2[C@H](O)[C@@H](CO)OC(O[C@H]3[C@H](O)[C@@H](CO)OC(O)[C@@H]3O)[C@@H]2O)[C@H](O)[C@@H](O)[C@@H]1O", "note": "(some centres not stated) [Laminarin]", "DuctApe activity index": "0 (inactive)"}, {"smiles": "N=C(N)NCCC[C@H](N)C(=O)O", "note": "[L-Arginine]", "DuctApe activity index": "0 (inactive)"}, {"smiles": "N[C@@H](CCC(=O)O)C(=O)O", "note": "[L-Glutamic acid]", "DuctApe activity index": "2 (inactive)"}, {"smiles": "CC(=O)N[C@H]1C(O)O[C@H](CO)[C@H](O)[C@@H]1O", "note": "(stereo partly drawn) [N-Acetyl-D-Galactosamine]", "DuctApe activity index": "3 (active)"}, {"smiles": "O=C(O)[C@@H](O)[C@@H](O)[C@H](O)[C@@H](O)C(=O)O", "note": "[D-Saccharic acid]", "DuctApe activity index": "3 (active)"}, {"smiles": "O=C(O)[C@@H]1CCCN1", "note": "[L-Proline]", "DuctApe activity index": "0 (inactive)"}, {"smiles": "O=C1CC[C@@H](C(=O)O)N1", "note": "[L-Pyroglutamic acid]", "DuctApe activity index": "0 (inactive)"}, {"smiles": "O=C(O)[C@@H]1C[C@@H](O)CN1", "note": "[Hydroxy-L-Proline]", "DuctApe activity index": "0 (inactive)"}, {"smiles": "O=C(CO)[C@@H](O[C@H]1O[C@H](CO)[C@@H](O)[C@H](O)[C@H]1O)[C@H](O)[C@H](O)CO", "note": "[Turanose]", "DuctApe activity index": "0 (inactive)"}]}, {"system": "Pectobacterium parmentieri SCC3193", "test": "DuctApe activity index (growth/respiration on compound as sole nutrient source, blank-subtracted) (activity index (0-3)); higher = stronger utilization of the compound, active = 3 or more", "conditions": "nutrient role (plate category): nitrogen", "experimental": "as §1", "values": [{"smiles": "N[C@@H](Cc1c[nH]cn1)C(=O)O", "note": "[L-Histidine]", "DuctApe activity index": "0 (inactive)"}, {"smiles": "N[C@@H](CCO)C(=O)O", "note": "[L-Homoserine]", "DuctApe activity index": "0 (inactive)"}, {"smiles": "Nc1ncnc2c1ncn2[C@@H]1O[C@H](CO)[C@@H](O)[C@H]1O", "note": "[Adenosine]", "DuctApe activity index": "2 (inactive)"}, {"smiles": "CSCC[C@H](NC(=O)CN)C(=O)O", "DuctApe activity index": "0 (inactive)"}, {"smiles": "N[C@@H](CO)C(=O)O", "note": "[L-Serine]", "DuctApe activity index": "1 (inactive)"}, {"smiles": "O=c1ccn([C@@H]2O[C@H](CO)[C@@H](O)[C@H]2O)c(=O)[nH]1", "note": "[Uridine]", "DuctApe activity index": "0 (inactive)"}, {"smiles": "C[C@H](N)C(=O)NCC(=O)O", "DuctApe activity index": "0 (inactive)"}, {"smiles": "NCCCC(=O)O", "note": "[g-Amino-N-Butyric acid]", "DuctApe activity index": "1 (inactive)"}, {"smiles": "NC(=O)CC[C@H](N)C(=O)O", "note": "[L-Glutamine]", "DuctApe activity index": "2 (inactive)"}, {"smiles": "C[C@@H](N)C(=O)O", "note": "[D-Alanine]", "DuctApe activity index": "0 (inactive)"}, {"smiles": "C[C@@H](O)[C@H](N)C(=O)O", "note": "[L-Threonine]", "DuctApe activity index": "0 (inactive)"}, {"smiles": "NC(=O)C[C@H](N)C(=O)O", "note": "[L-Asparagine]", "DuctApe activity index": "2 (inactive)"}, {"smiles": "NCCC[C@H](N)C(=O)O", "note": "[L-Ornithine]", "DuctApe activity index": "0 (inactive)"}, {"smiles": "N[C@@H](Cc1ccccc1)C(=O)O", "note": "[L-Phenylalanine]", "DuctApe activity index": "0 (inactive)"}, {"smiles": "CC(=O)N[C@@H](CCC(=O)O)C(=O)O", "note": "[N-Acetyl-L-Glutamic acid]", "DuctApe activity index": "0 (inactive)"}, {"smiles": "N=C(N)NCCC[C@H](N)C(=O)O", "note": "[L-Arginine]", "DuctApe activity index": "0 (inactive)"}, {"smiles": "N[C@@H](CCC(=O)O)C(=O)O", "note": "[L-Glutamic acid]", "DuctApe activity index": "1 (inactive)"}, {"smiles": "CC(=O)N[C@H]1C(O)O[C@H](CO)[C@H](O)[C@@H]1O", "note": "(stereo partly drawn) [N-Acetyl-D-Galactosamine]", "DuctApe activity index": "3 (active)"}, {"smiles": "N[C@@H](CS)C(=O)O", "note": "[L-Cysteine]", "DuctApe activity index": "0 (inactive)"}, {"smiles": "O=C(O)[C@@H]1CCCN1", "note": "[L-Proline]", "DuctApe activity index": "0 (inactive)"}, {"smiles": "O=C1CC[C@@H](C(=O)O)N1", "note": "[L-Pyroglutamic acid]", "DuctApe activity index": "0 (inactive)"}, {"smiles": "C[C@H](N)C(=O)N[C@H](C(=O)O)[C@@H](C)O", "DuctApe activity index": "0 (inactive)"}]}]}
